According to PubChem BioAssay:
Values joined by “and” are separate entries in the source; they are usually repeats but may differ in a detail not shown here. Equal entries are not always repeated. Active and inactive are the calls of the source. Unless noted, no rule for the calls is given here.

Experiments:
[1] = test system: Wnt5a (protein binding on small-molecule microarray); test: small molecules binding Wnt5a protein – biophysical, small-molecule microarray, 635/667 nm fluorescence, primary screen (AID 1142); conditions: 635 nm fluorescence, higher = more signal;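 also: fluorescence read at 667 nm with signal to noise per printed feature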
[2] = ATP-based viability of Huh7 replicon cells – cell-based, CellTiter-Glo luminescence, basal, 48 h, cytotoxicity control for HCV replication inhibitor project, primary screen (AID 1143); conditions: higher = more signal, called active from +8 up or from −8 down;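 also: Huh7 hepatoma cells carrying a hepatitis C replication reporter with no stimulus; test concentration not given here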
[3] = Pseudomonas biofilm growth suppression – PAO1 strain, BacTiter-Glo luminescence, LB-PBS, primary screen (AID 1144); conditions: P. aeruginosa PAO1 biofilm, 12 h, higher = more signal
[4] = basal CRE-LacZ reporter activity in PC12 – cell-based, unstimulated, primary screen (AID 1145); conditions: no forskolin, luminescence, 4.5 h, higher = more signal, called active from +8 up or from −8 down
[5] = forskolin-driven CRE-LacZ activity in PC12 – cell-based, CRE-LacZ reporter, forskolin-stimulated, primary screen (AID 1146); conditions: luminescence, 4.5 h, higher = more signal, called active from +8 up or from −8 down;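 also: PC12 cells with 6xCRE LacZ reporter stimulated by forskolin 10 µM; beta-galactosidase reporter signal reflecting CREB driven transcription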
[6] = target: Streptavidin (Streptomyces avidinii) (UniProt P22629); test: compounds binding control protein streptavidin – biophysical, small-molecule microarray, 635/667 nm fluorescence, artefact control for SMM compound annotation, primary screen (AID 1147); conditions: higher = more signal;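 also: signal reflects streptavidin binding to arrayed compounds as a control protein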
[7] = probe aInhba binding on compound microarray – biochemical, small-molecule microarray, 635/667 nm fluorescence, primary screen (AID 1148); conditions: higher = more signal;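 also: score merges 667nm spot fluorescence with signal-to-noise for antibody binding to printed compounds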
Torsin-1A (Homo sapiens) [8] = target: Torsin-1A (Homo sapiens) (UniProt O14656); test: TOR1A wild-type binding on microarray – cell lysate, small-molecule microarray, lysate, 635/667 nm, primary screen (AID 1149); conditions: COS7 hTOR1A-WT lysate, 635 nm fluorescence, higher = more signal
Torsin-1A (Homo sapiens) [9] = target: Torsin-1A (Homo sapiens) (UniProt O14656); test: torsin A mutant lysate binding on microarrays – cell lysate, small-molecule microarray, COS7 lysate, 635/667 nm fluorescence, primary screen (AID 1150); conditions: COS7 hTOR1A mutant lysate, 635 nm fluorescence, higher = more signal;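 also: score pools 667 nm emission and signal to noise measuring lysate protein binding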
[10] = test system: Sonic hedgehog protein (Shh); test: Sonic hedgehog microarray binding compounds – biochemical, small-molecule microarray, 635/667 nm fluorescence, primary screen (AID 1151); conditions: 635 nm fluorescence, higher = more signal;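 also: Shh protein binding to compounds spotted on small-molecule microarray slides; score combines spot fluorescence intensity with signal-to-noise across triplicate slides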
[11] = optical density shifts of acrAB sulA E. coli – strain DRC41, OD650, 48 h, E. coli filamentation inducer project, primary screen (AID 1152); conditions: higher = more signal, called active from +8 up or from −8 down;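 also: E. coli MC1000 strain DRC41 lacking acrAB efflux pump and sulA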
[12] = probe aLefty1 binding on compound microarray – biochemical, small-molecule microarray, 635/667 nm fluorescence, primary screen (AID 1153); conditions: higher = more signal;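 also: score merges spot fluorescence with signal-to-noise ratio from the scanned slide images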
[13] = plasmodial surface anion channel blockers, osmotic lysis – cell-based, P. falciparum Indochina, OD700, 1 h, primary screen (AID 1154); conditions: P. falciparum Indochina infected RBC osmotic lysis, higher = more signal, called active from +8 up or from −8 down
[14] = plasmodial surface anion channel blockers, osmotic lysis – cell-based, P. falciparum Indochina, OD700, 2 h, primary screen (AID 1155);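 also: lysis reports solute entry through the parasite surface anion channel PSAC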; conditions: P. falciparum Indochina infected erythrocytes, higher = more signal, called active from +8 up or from −8 down
[15] = changes in parasitized red cell lysis, either direction – P. falciparum Indochina, OD700, 3 h, PSAC antagonist project, primary screen (AID 1156); conditions: P. falciparum-infected erythrocytes, osmotic lysis, higher = more signal, called active from +8 up or from −8 down
[16] = plasmodial surface anion channel blockers, osmotic lysis – cell-based, P. falciparum Indochina, OD700, 18 h, primary screen (AID 1157); conditions: P. falciparum Indochina infected erythrocytes, osmotic lysis OD700, 18 h; higher = more signal, called active from +8 up or from −8 down
[17] = S6 kinase pathway phospho-S6 level changes – cell-based, A549, cytoblot, luminescence, serum-stimulated, primary screen (AID 1158); conditions: 5 h, higher = more signal;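 also: serum-stimulated A549 lung adenocarcinoma cells; signal is phosphorylated S6 detected by cytoblot immunostaining with HRP secondary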
[18] = target: NADPH oxidase 2 (Homo sapiens) (UniProt P04839); test: compounds shifting NOX2 Amplex Red fluorescence – cell-based, HEK293-NOX2, PMA-stimulated, NOX inhibitor project, primary screen (AID 1159); conditions: 45 min, higher = more signal, called active from +8 up or from −8 down; also: test concentration not given here
[19] = target: NADPH oxidase 4 (Homo sapiens) (UniProt Q9NPH5); test: compounds shifting NOX4 Amplex Red fluorescence – cell-based, HEK293-NOX4, tetracycline-induced, NOX inhibitor project, primary screen (AID 1160); conditions: HEK293-NOX4, Amplex Red H2O2 fluorescence, 45 min; higher = more signal, called active from +8 up or from −8 down
[20] = target: NADPH oxidase 5 (Homo sapiens) (UniProt Q96PH1); test: compounds shifting NOX5 Amplex Red fluorescence – cell-based, HEK293-NOX5, NOX inhibitor project, primary screen (AID 1161); conditions: HEK293-NOX5, ionomycin, 45 min, higher = more signal
Chain of NADPH oxidase 5 (Homo sapiens) (Q96PH1 whole entry, looked up): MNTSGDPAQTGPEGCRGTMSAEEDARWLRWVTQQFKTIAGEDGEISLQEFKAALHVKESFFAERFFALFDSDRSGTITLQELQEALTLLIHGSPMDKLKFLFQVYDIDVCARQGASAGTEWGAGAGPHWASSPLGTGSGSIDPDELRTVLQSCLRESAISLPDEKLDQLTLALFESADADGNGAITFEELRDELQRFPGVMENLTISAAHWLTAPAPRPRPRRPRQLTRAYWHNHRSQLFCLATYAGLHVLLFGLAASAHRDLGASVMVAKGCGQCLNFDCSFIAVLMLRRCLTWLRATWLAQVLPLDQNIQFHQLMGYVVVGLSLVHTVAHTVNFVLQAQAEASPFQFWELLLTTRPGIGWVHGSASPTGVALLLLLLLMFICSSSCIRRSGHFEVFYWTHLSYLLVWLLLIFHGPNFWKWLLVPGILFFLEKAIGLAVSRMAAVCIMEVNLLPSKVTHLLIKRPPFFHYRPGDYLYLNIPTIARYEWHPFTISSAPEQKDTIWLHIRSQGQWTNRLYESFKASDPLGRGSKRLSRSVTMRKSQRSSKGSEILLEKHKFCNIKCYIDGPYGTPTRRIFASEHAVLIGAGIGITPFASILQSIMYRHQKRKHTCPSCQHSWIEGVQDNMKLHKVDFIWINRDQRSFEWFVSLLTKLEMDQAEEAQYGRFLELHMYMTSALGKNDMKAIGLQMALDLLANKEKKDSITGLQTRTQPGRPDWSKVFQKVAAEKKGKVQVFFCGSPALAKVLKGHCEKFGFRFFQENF

Chain of NADPH oxidase 4 (Homo sapiens) (Q9NPH5 whole entry, looked up): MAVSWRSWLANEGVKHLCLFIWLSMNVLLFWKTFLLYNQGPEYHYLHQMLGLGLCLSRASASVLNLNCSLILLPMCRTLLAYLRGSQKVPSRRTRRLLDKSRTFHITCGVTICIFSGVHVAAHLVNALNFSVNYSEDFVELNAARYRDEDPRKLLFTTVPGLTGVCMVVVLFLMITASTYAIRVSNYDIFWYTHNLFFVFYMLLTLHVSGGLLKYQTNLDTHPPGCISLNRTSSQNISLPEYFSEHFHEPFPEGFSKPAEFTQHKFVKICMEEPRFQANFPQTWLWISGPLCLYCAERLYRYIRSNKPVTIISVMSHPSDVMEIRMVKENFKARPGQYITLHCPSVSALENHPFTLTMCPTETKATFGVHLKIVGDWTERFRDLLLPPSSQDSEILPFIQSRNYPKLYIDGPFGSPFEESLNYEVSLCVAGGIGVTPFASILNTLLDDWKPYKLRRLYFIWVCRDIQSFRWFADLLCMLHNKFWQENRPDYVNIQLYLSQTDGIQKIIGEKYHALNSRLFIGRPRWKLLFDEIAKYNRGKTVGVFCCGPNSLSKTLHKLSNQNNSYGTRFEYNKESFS
Chain of NADPH oxidase 2 (Homo sapiens) (P04839 whole entry, looked up): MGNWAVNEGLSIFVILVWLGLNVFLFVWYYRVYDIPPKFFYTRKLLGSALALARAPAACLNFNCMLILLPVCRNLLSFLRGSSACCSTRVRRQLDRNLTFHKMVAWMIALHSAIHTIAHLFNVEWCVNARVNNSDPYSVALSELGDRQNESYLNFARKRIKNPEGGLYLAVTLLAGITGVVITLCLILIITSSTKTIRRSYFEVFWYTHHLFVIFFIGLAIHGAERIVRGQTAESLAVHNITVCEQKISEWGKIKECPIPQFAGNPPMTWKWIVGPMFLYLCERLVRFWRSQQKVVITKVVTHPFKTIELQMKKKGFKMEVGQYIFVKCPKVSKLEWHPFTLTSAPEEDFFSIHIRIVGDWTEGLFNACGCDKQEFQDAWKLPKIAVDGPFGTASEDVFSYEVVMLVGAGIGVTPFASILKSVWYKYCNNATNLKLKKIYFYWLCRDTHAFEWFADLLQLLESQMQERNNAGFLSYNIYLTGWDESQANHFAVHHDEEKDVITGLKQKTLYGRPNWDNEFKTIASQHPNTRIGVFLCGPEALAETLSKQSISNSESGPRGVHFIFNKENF
Chain of Streptavidin (Streptomyces avidinii) (P22629 whole entry, looked up): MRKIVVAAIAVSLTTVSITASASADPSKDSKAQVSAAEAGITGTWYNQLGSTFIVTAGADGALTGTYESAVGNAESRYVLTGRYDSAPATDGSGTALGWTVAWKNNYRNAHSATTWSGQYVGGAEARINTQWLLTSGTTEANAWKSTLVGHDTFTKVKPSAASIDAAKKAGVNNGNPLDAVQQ
Chain of Torsin-1A (Homo sapiens) (O14656 whole entry, looked up): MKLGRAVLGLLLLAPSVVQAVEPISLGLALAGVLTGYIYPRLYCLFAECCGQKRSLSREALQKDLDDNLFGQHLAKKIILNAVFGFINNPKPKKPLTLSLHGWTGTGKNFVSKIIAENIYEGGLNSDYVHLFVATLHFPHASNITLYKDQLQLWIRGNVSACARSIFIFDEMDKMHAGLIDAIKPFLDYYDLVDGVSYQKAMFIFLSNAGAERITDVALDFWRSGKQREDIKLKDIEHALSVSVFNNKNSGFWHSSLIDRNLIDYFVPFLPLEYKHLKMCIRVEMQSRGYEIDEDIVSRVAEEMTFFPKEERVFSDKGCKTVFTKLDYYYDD

| Structure (SMILES) | composite z-score [1] | z-score [2] | z-score [3] | z-score [4] | z-score [5] | composite z-score [6] | composite z-score [7] | composite z-score (Torsin-1A (Homo sapiens) [8]) | composite z-score (Torsin-1A (Homo sapiens) [9]) | composite z-score [10] | z-score [11] | composite z-score [12] | z-score [13] | z-score [14] | z-score [15] | z-score [16] | z-score [17] | z-score [18] | z-score [19] | z-score [20] |
| --- | --- | --- | --- | --- | --- | --- | --- | --- | --- | --- | --- | --- | --- | --- | --- | --- | --- | --- | --- | --- |
| COC(=O)[C@@]1(Cc2ccccc2)[C@H]2c3cc(C(=O)N(C)C)n(C[C@H](O)CO)c3C[C@H]2CN1C(=O)c1ccccc1 | -0.19 and 0.0986 | 0.0129 (inactive) and 0.255 (inactive) | -0.256 (inactive) and -0.607 (inactive) | 1.35 (inactive) and 0.204 (inactive) | 0.756 (inactive) and -0.209 (inactive) | -0.0247 and 0.888 | -0.0817 and 0.223 | -0.593 and 0.132 | 0.492 and 0.92 | -0.39 and -1.19 | -0.741 (inactive) and -1.44 (inactive) | 0.0903 and 0.415 | 0.67 (inactive) and 0.448 (inactive) | 0.324 (inactive) and 0.32 (inactive) | 1.28 (inactive) and 0.776 (inactive) | 0.789 (inactive) and 0.446 (inactive) | -0.0187 and -0.333 | -0.0779 (inactive) and 0.104 (inactive) | -3.17 (inactive) and -0.539 (inactive) | -4.08 and -0.292 |
| CCOC(=O)[C@@H]1CC2O[C@]23C[C@@H]1C(=O)N1CCC[C@@H]1[C@H]3O[Si](C)(C)C(C)(C)C (stereo not given in full) | 0.187 and -0.0017 | -1.17 (inactive) and 0.553 (inactive) | -0.377 (inactive) and 0.487 (inactive) | -1.23 (inactive) and -0.414 (inactive) | -0.217 (inactive) and 1.42 (inactive) | -0.468 and -0.0735 | -0.105 and 0.651 | -0.36 and -0.384 | -0.855 and -0.032 | 0.361 and 1.05 | -1.1 (inactive) and -0.757 (inactive) | -0.229 and -0.255 | 0.827 (inactive) and -0.309 (inactive) | -0.168 (inactive) and 0.0095 (inactive) | -0.03 (inactive) and -0.708 (inactive) | 0.134 (inactive) and -0.162 (inactive) | -0.111 and -0.206 | 0.937 (inactive) and 0.661 (inactive) | 0.147 (inactive) and 5.07 (inactive) | -2.39 and -0.882 |
| C=C[C@@H](C)[C@H](O)c1ccc(O)c2ccccc12 | -0.419 and -0.647 | -2.11 (inactive) and 0.366 (inactive) | -0.14 (inactive) and -0.671 (inactive) | 0.441 (inactive) and -0.272 (inactive) | -0.349 (inactive) and 0.556 (inactive) | -0.984 and -0.766 | -0.224 and -0.233 | -0.595 and -0.309 | -0.518 and -0.45 | 1.96 and 0.17 | 0.687 (inactive) and 0.0364 (inactive) | -0.313 and -0.104 | 1.57 (inactive) and 1.31 (inactive) | 0.651 (inactive) and 0.739 (inactive) | -0.198 (inactive) and -0.13 (inactive) | 0.795 (inactive) and 0.599 (inactive) | 0.166 and 0.217 | -4.9 (inactive) and -4.75 (inactive) | -0.696 (inactive) and -0.723 (inactive) | 1.07 and 1.48 |
| C=CCN(C(=O)C(c1cccs1)N(CCOCCO)C(=O)/C=C\C(=O)O)c1ccc(OC)cc1 (stereo not given) | -0.459 and -0.385 | -0.751 (inactive) and -0.299 (inactive) | -2.23 (inactive) | -1.58 (inactive) and -0.749 (inactive) | -0.418 (inactive) and -1.15 (inactive) | -1.09 and -2.3 | -0.128 and -0.208 | -0.16 and -1.77 | -1.17 and -0.642 | -0.452 and 0.0229 | 3.55 (inactive) and 2.87 (inactive) | -0.262 and -0.142 | 0.195 (inactive) and -0.888 (inactive) | -0.567 (inactive) and -0.967 (inactive) | 0.0684 (inactive) and -1.43 (inactive) | -0.922 (inactive) and -0.842 (inactive) | 2.24 and 0.28 | 0.118 (inactive) and -0.448 (inactive) | -0.578 (inactive) and -1.19 (inactive) | -0.0456 and 0.0347 |
| C=C(C)C(=O)OC[C@@H]1CN2[C@@H](CC[C@@H](C)[C@@H]2c2ccc(Br)cc2)C(=O)O1 | -0.0892 | -0.0082 (inactive) | -1.58 (inactive) | 1.54 (inactive) | 0.11 (inactive) | -0.222 | -0.0895 | 0.457 | 0.231 | 0.605 | -0.181 (inactive) | 0.218 | 1.51 (inactive) | 0.0995 (inactive) | 0.289 (inactive) | 0.294 (inactive) | 0.525 | -0.29 (inactive) | 1 (inactive) | 0.481 |
| C[N+](C)(C)CCCCNC(=O)[C@H]1C[C@H]2C(=O)N[C@@H](CCCC[N+](C)(C)C)C(=O)N2[C@H]1c1ccc(O)cc1 | 0.96 and 0.388 | 0.171 (inactive) and -2.13 (inactive) | -0.597 (inactive) and -1.3 (inactive) | -0.541 (inactive) and 0.679 (inactive) | 0.485 (inactive) and -0.16 (inactive) | 0.16 and -1.27 | -0.154 and -0.251 | 2.32 and 1.51 | 0.287 and 0.683 | 2.27 and 2.33 | -0.0772 (inactive) and -0.0145 (inactive) | -0.0984 and -0.447 | -0.373 (inactive) and 0.369 (inactive) | -0.114 (inactive) and -1.21 (inactive) | -1.78 (inactive) and -0.688 (inactive) | 0.154 (inactive) and -2.13 (inactive) | -0.809 and 0.448 | -1.13 (inactive) and -2.89 (inactive) | -0.108 (inactive) and -3.27 (inactive) | -0.693 and -2.66 |
| C=C[C@H](OC)[C@@H](O)c1ccc(O)c(F)c1 | -0.542 and -1.18 | -0.217 (inactive) and -0.324 (inactive) | -0.263 (inactive) and -1.21 (inactive) | 1.53 (inactive) and 0.353 (inactive) | 1.41 (inactive) and 0.473 (inactive) | -1.42 and -1.09 | -0.409 and -0.32 | -1.55 and -3.36 | -1.77 and -2.26 | -1.28 and -0.249 | -0.809 (inactive) and 0.573 (inactive) | -0.266 and -0.148 | -0.0463 (inactive) and 0.351 (inactive) | 0.125 (inactive) and 0.702 (inactive) | -0.389 (inactive) and -0.0295 (inactive) | -0.138 (inactive) and 0.403 (inactive) | -0.141 and 0.723 | -1.01 (inactive) and -0.872 (inactive) | -0.137 (inactive) and -0.407 (inactive) | 0.0933 and -0.503 |
| CO[C@H]1COC(=O)[C@H](C)NC(=O)CC=C[C@@H](C)[C@H](OC)COC(=O)CC=C[C@@H]1C | 0.155 | 0.0447 (inactive) | -0.506 (inactive) | 1.51 (inactive) | -0.41 (inactive) | 0.14 | -0.237 | 1.85 | 1.81 | 1.62 | 0.343 (inactive) | -0.149 | -0.0029 (inactive) | 0.147 (inactive) | 0.597 (inactive) | -0.0165 (inactive) | -0.248 | 1.45 (inactive) | -1.65 (inactive) | -0.796 |
